# From the supplement of paper PMC11417369
# ± gives the standard deviation of the averaged measurements. In all, about 25,000 sequences were measured (“ln(normalized median fluorescence intensity)”: median about 8.9, highest 2% from about 10 on). The list comes from a sample in which the highest values are over-represented; it also holds similar and randomly drawn sequences.
# Tested on: PfAP2-LT AP2 domain (GST-tagged)
# Assay: gcPBM binding intensity (ln(normalized median fluorescence intensity)); higher = stronger DNA binding
# In short: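 Using an Agilent 4 × 180k array, primer-extended double-stranded 36-bp intergenic genomic probes and negative controls were exposed for 1 h to GST-fused P. falciparum DNA-binding domains expressed in E. coli. Binding was carried out in 1× PBS with 1% milk, 0.2 mg/ml BSA, 0.5% salmon testes DNA and 0.03% Triton X-100, and protein was detected with Alexa488 anti-GST antibody and a 488 nm scan. Binding intensity is the highest Masliner-normalised natural-log median intensity across replicate spots of either probe orientation.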
row,Sequence,gcPBM binding intensity (ln)
1,AATTTTTTATATGTCACACATTTATTATTATTATTA [CACACA_site4198],8.83 ± 0.48
2,AAAAAACAATTTGTGTGTACACATGATACGTTCGAT [XGTACX_site4112],9.39 ± 0.28
3,AAAAAAAACAGACACACACACATACAAAATATATAT [CACACA_site1449],9.79 ± 0.3
4,GGCATACACAGACACACACACACACCCACATATATA [CACACA_site591],10.2 ± 0.28
5,TAAAAGTAAAGACATGCATGCATTGGTATCTTTTAC [TGCATGCA_site665],8.95 ± 0.35
6,AATGTACACCCACCCACACACAAACAAATATATATA [CACACA_site5521],10.1 ± 0.4
7,TTTTTTTTGGAATTCACACAAATATAACATGGGTAT [CACACA_site5185],8.7 ± 0.38
8,CACGCATACAGACACACACACACACGGATATAAATA [CACACA_site6445],10.2 ± 0.4
9,TACACCCAGAAATGCACACACATATATATATATATA [CACACA_site5289],10.26 ± 0.071
10,GAAACGATTTAATACACACACGTATTATAGATATAT [CACACA_site6666],9.25 ± 0.34
11,TATAACAATTTTTATGCATGCGACTATAATATTTTT [TGCATGCA_site508],8.92 ± 0.42
12,AGTAGTCTGGAGAAAAGTACATAGTATCTGGTAACC [XGTACX_site2024],8.81 ± 0.58
13,GCTATAAATACAGACGCACACATATACATACATATA [CACACA_site3329],9.42 ± 0.33
14,CATATATAAAAAAACACACACATATATATATATATA [CACACA_site1195],9.82 ± 0.042
15,CACACGCACGGACACACACACATATAAAATCTATAT [CACACA_site6428],9.85 ± 0.57
16,AGGACAAGGGTTACATGTACATATATATATATATAT [XGTACX_site901],10.2 ± 0.14
17,TTTTTTTTTTTTTGATGTACTTATTTAATAAGATAT [XGTACX_site376],8.38 ± 0.47
18,ATATATATATATATATGTACTCATATTTTATTATTT [XGTACX_site898],9.665 ± 0.078
19,TACATACATACATACACACACATATAGATTTATATA [CACACA_site6999],9.48 ± 0.28
20,GAGAGAGAAATAAAAAGTACATACATATATATACAT [XGTACX_site2267],8.84 ± 0.58
21,AATAAATTGAAACACACACACACATATATATATATA [CACACA_site848],10.17 ± 0.042
22,TTTATTTATTAATACACACACACACCCAGACAAAAT [CACACA_site4292],10 ± 0.099
23,AGGAAATGTTTATATACATGCATAATTAAATATAAT [TGCATGCA_site672],8.74 ± 0.46
24,TAATATAAAGAAAAGGAACACACAAATATATATATA [CACACA_site8049],9.04 ± 0.38
25,GAATACATAATAACATGTACACACATTCTTCTATAA [XGTACX_site8725],9.01 ± 0.36
26,GCGTTGTTTTTAAAAAGTACATTTTTATATAAGTTA [XGTACX_site8780],8.54 ± 0.46
27,ACGATGTTCATCACTACACACACAAAGAAATATATA [CACACA_site8859],9.26 ± 0.37

row,Sequence,gcPBM binding intensity (ln)
1,GTATATATGTATGTATGTACGTATATAGTTATGTAT [XGTACX_site6769],8.98 ± 0.3
2,AACAAAAAAACAAACACACACACACCCATATATATA [CACACA_site3652],10.03 ± 0.042
3,TAATTTTTGAAACACACACACATATATATATATATA [CACACA_site94],9.885 ± 0.0071
4,CACAAGAAAGTTCACACACACACATATATATATATA [CACACA_site6009],9.93 ± 0.62
5,TCAAACGGTTAAATATGTACATATATATATATATAT [XGTACX_site2339],9.695 ± 0.0071
6,ATGCAACTATATATATATATTATATGTATGAATAAT [XGTACX_negctrl_site434],8.97 ± 0.28
7,ACATTATATTTGGACTGTACTAATATATTGTTATAT [XGTACX_site5573],8.91 ± 0.42
8,TATAATGGTTCTGGTGTGCACCATGACAGAATCAAG,8.82 ± 0.38
9,AAAAAAAAAAAAAACACACACACACCCATACAAAAT [CACACA_site1446],10.12 ± 0.064
10,AAATAATTCAAAAAAACACACAAATTACAAAATAAA [CACACA_site269],8.92 ± 0.55
11,TATTTTTTTTTTTTTTTTTTTTTTATATATACATAT [CACACA_negctrl_site23],8.61 ± 0.52
12,AAATTATAATTAGGAACACACATATATATATATATA [CACACA_site3098],9.78 ± 0.29
13,TTCATTTATATAATCACACATTTTATCATCTATGTT [CACACA_site4327],8.98 ± 0.47
14,AACTTTGGCAAACACACACACACACCCACACCCACA [CACACA_site588],10.1 ± 0.42
15,ATATTAGTCGAATGATGTACACACATACAAAACATT [XGTACX_site8613],9.28 ± 0.45
16,GTAATACCCAAACACACACACATACCCATATATATA [CACACA_site5510],10.1 ± 0.29
17,TACACAAATATATACATACACACATATATACGCATA [CACACA_site394],9.27 ± 0.3
18,ATATAATAGTATATATGTACATATATTTAAATACTA [XGTACX_site1135],8.82 ± 0.4
19,ATAAATAAAATATGCACACAAATATAGGAAACAACA [CACACA_site2561],9.38 ± 0.38
20,ATTTATATGTAGATGTGTACTTAATTGTAATGTGTT [XGTACX_site6422],8.95 ± 0.45
21,ATAATATAAATATGCACACAAATTATTACCCAAAAA [CACACA_site2524],9.03 ± 0.41
22,TTTTCCTTTACATAATGTACACAAAAAAAAAAAAAA [XGTACX_site716],8.21 ± 0.35
23,ATAGTATACAGACACACACACACACCCATATATATA [CACACA_site1736],10.2 ± 0.29
24,ATTTTTTCTTATAAAAAAGAAAAAGAAAAAGAAAAA [CACACA_negctrl_site1216],8.02 ± 0.42
25,TGCCCTTTGGTTATAACACACATGCACACGTAAATA [CACACA_site7750],9.4 ± 0.23
26,AAAAAAAAAAAAAAAAAAAAACACCCAAAAAAATAT [XGTACX_negctrl_site210],8.86 ± 0.44
